Six1-Eya2 inh: qHTS Assay for Inhibitors of the Six1/Eya2 Interaction. 360,000 compounds, 0.56% hits. AID 651725, 2012. Homeobox protein SIX1 (Homo sapiens) + Protein phosphatase EYA2 (Homo sapiens), …. activity change, % (no concentration beside the values). AlphaScreen GST-Six1/His-Eya2 binding, biochemical; stronger effect = lower value; in the data active means activity change below about -65%; inconclusive means mostly about -30% to -63%
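Homogeneous AlphaScreen proximity assay pairing GST-Six1 with His-tagged Eya2 (added as 5X mix: 250 nM and 500 nM) in 50 mM Tris pH 8.0, 300 mM NaCl, 1 mM TCEP. Glutathione donor and nickel acceptor beads; 1 h, 37 °C, dark.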
Gal4-VP16 FLuc: VP16 counterscreen qHTS for inhibitors of ROR gamma transcriptional activity; Drosophila S2 Gal4-VP16 UAS-luciferase, luminescence, 20 h; 310,000 compounds, 3.5% hits; AID 2546, 2010; Potency, µM (top dose mostly 53.6 µM), inactives show at the top dose activity, negative = inhibition, hits mostly inhibitors;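 further: Gal4-VP16 expression switched on by copper sulfate through the metallothionein promoter; potency means the concentration at half of the fitted maximal effect; nearly all actives have a fitted effect of over 50% in size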
PKM2 act: qHTS Assay for Activators of Human Muscle isoform 2 Pyruvate Kinase; Potency, µM (top dose mostly 57.5 µM), for inactives: at the top dose activation, actives largely listed as activators; 260,000 compounds, 0.34% hits; purified PKM2, Kinase-Glo ATP luminescence, activation; response scale: 0% is enzyme alone, no compound; AID 1631, 2009; Pyruvate kinase PKM (Homo sapiens), P14618; further: potency means the concentration at half of the fitted maximal effect; nearly all actives have a fitted effect of over 55% in size
Target sequence (P14618 whole entry, looked up, canonical isoform): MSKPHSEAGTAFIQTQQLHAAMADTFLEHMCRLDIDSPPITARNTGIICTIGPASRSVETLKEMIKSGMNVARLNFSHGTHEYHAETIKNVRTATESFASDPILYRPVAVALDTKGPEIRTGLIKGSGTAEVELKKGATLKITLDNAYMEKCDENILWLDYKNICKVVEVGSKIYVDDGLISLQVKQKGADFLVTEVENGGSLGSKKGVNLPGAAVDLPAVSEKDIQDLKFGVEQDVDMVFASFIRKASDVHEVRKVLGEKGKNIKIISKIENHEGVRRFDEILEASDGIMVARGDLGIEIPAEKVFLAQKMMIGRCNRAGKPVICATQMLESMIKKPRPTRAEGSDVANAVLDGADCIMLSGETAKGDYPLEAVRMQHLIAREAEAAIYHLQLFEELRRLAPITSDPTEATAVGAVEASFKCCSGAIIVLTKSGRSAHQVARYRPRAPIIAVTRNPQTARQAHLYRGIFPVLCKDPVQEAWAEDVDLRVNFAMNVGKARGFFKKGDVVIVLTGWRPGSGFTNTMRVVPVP
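Purified hPK-M2 (>95%) run at intermediate activity with 0.1 mM ADP and 0.5 mM PEP in 50 mM imidazole pH 7.2, KCl, MgCl2; 1 h room temperature. ATP formed read by Kinase-Glo luminescence; normalized to uninhibited and no-enzyme controls.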
RORg inh: qHTS for inhibitors of ROR gamma transcriptional activity; Drosophila S2 Gal4-RORgamma UAS-luciferase reporter, 20 h; Potency, µM (series often up to 53.6 µM), inactives show top-dose activity change, negative = inhibition, usual class: inhibitors; 310,000 compounds, 5.4% hits; AID 2551, 2010; further: potency means the concentration at half of the fitted maximal effect; nearly all actives have a fitted effect of over 60% in size
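A Gal4/UAS one-hybrid system in insect cells: metallothionein-promoter Gal4–ROR gamma fusion plus Photinus luciferase reporter. Copper sulfate 700 uM final, 20 hr ambient incubation, luminescent detection after 10 min with reagent.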
CtBP-E1A blk: qHTS Assay for Inhibitors of the CtBP/E1A Interaction; CtBP / adenovirus E1A interaction (AlphaScreen); AlphaScreen GST-E1A/His-CtBP binding, 1536-well; stronger effect = lower value; activity change, % (concentration not given with the values); 340,000 compounds, 0.49% hits; AID 651724, 2012; in the data active means activity change below about -65%; inconclusive means mostly about -30% to -63%
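GST-E1A and His-tagged CtBP (125 nM each as 5X stock) were preincubated with pin-transferred compound for 2 h at 37 °C in the dark, then glutathione donor and nickel acceptor beads were added for 1 h before AlphaScreen reading.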
* marks the source's active call; other numbers are inactive results; u = inconclusive; x = not tested or not shown; ! = not active in a repeat; [ ] = another dose, or the depositor's remark. The list is not random: actives were taken first. Their share in the collection is about 5.6%. Unless noted, the call rests on the fitted dose curve; in most records, active means well fitted curve in the direction sought with a large enough effect; inconclusive means small, poorly fitted or top-dose-only effect, or another doubt; inactive means no such curve, though single readings can be large; an effect the other way counts as inactive or inconclusive. On the % scale 0 is the no-effect control and ±100 the full control effect.

SMILES	Six1-Eya2 inh	Gal4-VP16 FLuc	PKM2 act	RORg inh	CtBP-E1A blk
Cc1cc(C)c(S(N)(=O)=O)c(C)c1-n1cnnn1	5	3%	0%	8.9µM*	5
CCCCCCCCCCCC(=O)N1CC(=O)NC(=O)C1	0	-7%	2%	-10%	4
COc1cc(C(=O)OCC(=O)NC(=O)C2CCCCC2)ccc1OC(F)F	0	2%	6%	0%	x
CCC(CC)Nc1ccc(C(CC(N)=O)NC(=O)Cc2cccc3ccccc23)cc1[N+](=O)[O-] (stereo not drawn)	-6	2%	1%	11%	-2
CSCCC(NC(=O)/C(=C\c1ccc(Cl)cc1)NC(=O)c1ccccc1)C(=O)O (stereo not drawn)	1	-7%	-2%	0%	4
O=C(C[n+]1ccc(Cc2ccccc2)cc1)Nc1ccccc1	8	7%	0%	17%	8
CC(C)C(=O)NC(=S)Nc1ccccc1N1CCN(C(=O)c2ccc(Cl)cc2)CC1	-4	5µM*	-1%	5.6µM*	-9
CC(C)(C)OC(=O)[C@H](Cc1ccccc1)NC(=O)c1[nH]cnc1C(=O)N[C@@H](Cc1ccccc1)C(=O)OCc1ccccc1	-8	u	8%	7.1µM*	-6
COc1cc(/C=C2\C(=O)ON=C2c2ccccc2)cc(Cl)c1O	-13	13µM*	-26%	u	4
CC(NS(=O)(=O)c1ccccc1Cl)C1CC2CCC1C2 (stereo not drawn)	2	-11%	0%	29%	13
Cc1cc(=O)[nH]c(N/N=C/c2cc(C)n(-c3ccccc3)c2C)n1	5	-19%	-10%	u	-3
Cc1ccsc1-c1n[nH]c(=S)n1CC(C)C	9	6.3µM*	-3%	2.8µM*	5
Cn1c(/C=C/c2ccc(Br)cc2)c([N+](=O)[O-])c(=O)n(C)c1=O	4	-20%	x	11µM*	-7
O=C(Cc1ccccc1)Nc1nnc(-c2ccccc2)o1	u	3.5µM*	-17%	1.1µM*	-3
Cc1ccc(Cl)cc1NC(=S)Nn1cnnc1	-2	u	7%	13µM*	1
CCn1c(CSCc2ccc(C)cc2)n[nH]c1=S	4	3.5µM*	9%	5.6µM*	x
COc1cc2c(cc1OC)C(C(=O)Nc1ccc(F)c(Cl)c1)CC(=O)N2 (stereo not drawn)	6	-2%	2%[11.5 µM]	u	-5
O=C(Cn1sc2ccccc2c1=O)NC12CC3CC(CC(C3)C1)C2	4	0.5µM*	-39%	3.5µM*	10
Cc1cc(C)cc(-n2c(C)cc(C(=S)N3CCOCC3)c2C)c1	-15	16µM*	-8%	3.2µM*	-16
Cc1nn(-c2ccccc2)c(C)c1/C=C/C(=O)OCC(=O)Nc1ccc(S(N)(=O)=O)cc1	-20	x	x	x	-88*
O=C(O)CC1(CC(=O)Nc2ccc(Cl)cc2C(=O)c2ccccc2)CCCC1	3	-3%	0%	5%	x
NC(=O)C1CCN(S(=O)(=O)c2ccc3c(c2)OCCO3)CC1	16	-1%	15%	-2%	0
O=C(NCCc1cccs1)c1ccc(Cl)c(Cl)c1	16	8%	0%	29%	19
CC(=O)Nc1nc2cc3c(cc2s1)OCO3	-3	-1%	-8%	22%	-6
COC(C(=O)C(O)C(C)O)C1Cc2cc3cc(OC4CC(OC5CC(O)C(O)C(C)O5)C(O)C(C)O4)c(C)c(O)c3c(O)c2C(=O)C1OC1CC(OC2CC(OC3CC(C)(O)C(O)C(C)O3)C(O)C(C)O2)C(O)C(C)O1 (stereo not drawn)	x	0.79µM*	x	0.71µM*	x
SMILES	Six1-Eya2 inh	Gal4-VP16 FLuc	PKM2 act	RORg inh	CtBP-E1A blk
Cc1onc(-c2ccccc2)c1C(=O)NNC(=O)c1ccccc1O	4	x	x	x	13
O=C(Nc1ccc([N+](=O)[O-])cc1Cl)c1cc(Cl)ccc1O	0	1.3µM*	x	1.3µM*	5
CC1(C)Cc2c(sc3c2c(N)nc(=S)n3Cc2ccccc2)CO1	x	0%	21%	-2%	x
C(=N\Nc1nc2ccccc2s1)/c1ccccn1	-73*	-95%	-24%	0.1µM*	-86*
COc1ccc(C2/C=C\CN(C(=O)c3ccccc3)C(C)C(=O)N2Cc2ccc(F)cc2)cc1 (stereo not drawn)	x	-16%	x	-20%	x
O=c1c(-c2ccc(F)cc2)nc2cnc(N3CCOCC3)nc2n1Cc1ccc(F)cc1	x	4%	x	-15%	x
Fc1ccc(NC(=S)NN=C2CCCCCC2)cc1	-4	18µM*	-1%	4.5µM*	-11
CC1CCCCC1NC(=S)NC(=O)c1cccs1 (stereo not drawn)	-20	13µM*	-3%	1.6µM*	3
CN(C(=O)/C=C/c1ccc(F)cc1)C1CCCCC1	5	x	x	x	-1
COc1cc(OC)cc(C(=O)OCC(=O)c2cc(C)n(CC3CCCO3)c2C)c1 (stereo not drawn)	-8	x	x	x	-18
CCOc1cc(N2CCOCC2)c(OCC)cc1NC(=O)C1CC(=O)N(c2ccc(C)cc2)C1 (stereo not drawn)	-1	x	x	x	5
O=C(NNC(=O)c1ccccc1OCc1ccc(F)cc1)c1ccccc1O	-12	10µM*	x	4.5µM*	-17
O=C(N/N=C/c1ccco1)c1ccc(NC(=O)c2ccccc2Cl)cc1	0	0%	2%	1%	-18
Cc1ccc2nc3c(cc2c1)CN(Cc1ccco1)C(=NCC1CCCO1)S3 (stereo not drawn)	-8	-3%[0.365 µM]	u	u	-7
Cc1ccc(NC(=S)c2ccc(N(C)C)cc2)cc1	-22	u	-4%	10µM*	-14
Cc1ccccc1NC(=S)NCCc1ccccn1	1	u	1%	16µM*	-6
Cc1ccc(C(=O)N2CCN(C(=O)c3ccc(C)cc3)C2)cc1	4	-2%	u	0%	2
O=C(Nc1ccccc1N1CCOCC1)c1cnccn1	0	4%	0%	-17%	x
COc1cc(NS(=O)(=O)c2ccc(N/C=C(\C=O)c3nc4ccccc4o3)cc2)nc(OC)n1	-27	u	-1%	8.9µM*	-15
C=CCOCCN(CC)CC	4	-13%	-7%	4%	1
Cc1cccc2c1NC(=O)C2(c1ccc(O)cc1)c1ccc(O)cc1	8	-6%	0%	10%	-9
Oc1ccc(O)c2c1C1c3ccccc3C2c2ccccc21	x	20µM*	-2%	7.9µM*	x
CCOC(=O)[C@@H]1[C@H]2COc3cc(OC)ccc3[C@@H]2N2C(=O)N(c3ccc(Cl)cc3)C(=O)[C@@]12C	-4	u	-3%	8.9µM*	1
Clc1ccc(CNC2CCCC2)c(Cl)c1	4	-1%	2%	5%	10

Bioassay records as filed in PubChem BioAssay.
